Inconclusive results are not listed. The source made the active and inactive calls. Unless noted, calls follow the shape of the dose curve; as a rule, active = well fitted curve in the direction sought with a large enough effect; inconclusive = small, poorly fitted or top-dose-only effect, or another doubt; inactive = no such curve, though single readings can be large; an effect the other way counts as inactive or inconclusive.
Tests used:
[1] = Cell Viability - BJ (AID 421; calls by dose curve;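 also: potency is read from the fitted curve at half-maximal effect; cells exposed to compound for 40 hours at 37 °C before readout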); details: BJ fibroblast viability, qHTS
Method in brief: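 Normal human BJ foreskin fibroblasts, 1500/well in complete medium, treated 40 hr at 37 °C. Cellular ATP by CellTiter-Glo luminescence; normalized to DMSO and 100 uM tamoxifen, AC50 from Hill fit.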

[2] = Cell Viability - Jurkat (AID 426;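 active = dose-dependent loss of cell ATP signal giving a full or clear fitted curve, ranked by lower potency value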; also: potency is read from the fitted curve at half-maximal effect); details: qHTS
Method in brief: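 Jurkat (Clone E6-1) cells, 5000/well in complete medium, exposed to compounds for 40 hr at 37C; intracellular ATP measured by CellTiter-Glo luminescence after 20 min at room temperature. AC50 from Hill fits.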

[3] = Cell Viability - Hek293 (AID 427;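 active = compounds whose dose-response curve shows a full or clear partial loss of cell viability, called from curve shape rather than a numeric limit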;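 also: potency is read from the fitted curve at half-maximal effect; cells exposed to compound for 40 hours at 37 °C before reading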); details: qHTS
Method in brief: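 HEK293 cells in complete medium were exposed to compound for 40 hr at 37 °C, then cellular ATP was read by CellTiter-Glo luminescence. Data were normalized to DMSO (basal) and 100 uM tamoxifen (100% inhibition), and AC50 came from Hill fits.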

[4] = Cell Viability - HepG2 (AID 433; calls by dose curve;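 also: potency is read from the fitted curve at half-maximal effect; potency for ATP loss meaning cytotoxicity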); details: qHTS
Method in brief: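 ATP luminescence (CellTiter-Glo) after 40 h compound exposure, 37 °C, HepG2, 1500 cells/well, complete medium. Normalized: DMSO = basal, 100 uM tamoxifen = 100% inhibition. AC50 via standard Hill equation.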

[5] = Cell Viability - MRC5 (AID 434; calls by dose curve;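 also: potency is read from the fitted curve at half-maximal effect; potency reflects cytotoxicity seen as loss of intracellular ATP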); details: MRC5 lung fibroblast viability, qHTS
Method in brief: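 qHTS cytotoxicity in human lung fibroblast MRC5 cells; 40 hr treatment, 37 °C; cellular ATP by luciferase luminescence; DMSO = 0%, 100 uM tamoxifen = 100% inhibition; Hill-fit AC50.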

[6] = Cell Viability - SK-N-SH (AID 435; calls by dose curve; also: potency is read from the fitted curve at half-maximal effect); details: SK-N-SH neuroblastoma cell viability qHTS
Method in brief: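 CellTiter-Glo ATP luminescence, 20 min RT read; cells pre-plated 5 hr, compound 40 hr at 37 °C, 1500 cells/well, complete medium. Normalized DMSO = 0, 100 uM tamoxifen = 100% inhibition; Hill-fit AC50.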

[7] = target: Mitogen-activated protein kinase 10 (Mus musculus) (UniProt Q61831); assay: JNK3 AlphaScreen Assay (AID 530; active = well fitted curve in either direction with a large enough effect, not every such curve was filed as active;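 also: kinase came from lysate of stimulated human HepG2 cells; signal reports phosphorylation of biotinylated GST-cJun 1-79 at Ser73 with 10 µM ATP; % is scaled to controls: 0 for no effect and ±100 for the full control effect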); details: JNK3 lysate, c-Jun phosphorylation; series mostly up to 57.1 µM
Method in brief: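 Compound titrations were preincubated 15 minutes at room temperature with substrate, antibody and pre-activated JNK3-containing HepG2 lysate. Reactions were started with 10 uM ATP and stopped with EDTA-containing bead buffer for AlphaScreen detection.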

[8] = Cell Viability - N2a (AID 540); details: N2a mouse neuroblastoma cell viability; activity change, negative = cytotoxicity: at 92.2 µM (top of the series);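 also: plate controls were DMSO alone for no effect and tamoxifen control for full effect; nearly all actives have a fitted effect of over 45% in size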
Method in brief: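 Mouse neuroblastoma N2a cells, 1500/well, exposed to compounds 40 h at 37 °C in complete medium. Viability measured as cellular ATP by CellTiter-Glo luminescence; AC50 from Hill fits of concentration-response.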

[9] = Cell Viability - NIH 3T3 (AID 541); details: NIH 3T3 cell viability, qHTS; activity change, negative = cytotoxicity: at 92.2 µM (top of the series);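 also: plate controls were DMSO alone for no effect and tamoxifen positive control for full effect; nearly all actives have a fitted effect of over 25% in size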
Method in brief: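 Mouse NIH 3T3 fibroblasts, 1000 cells/well, rested 5 hr at 37 °C, then exposed to compound for 40 hr at 37 °C in complete medium. Viability read as intracellular ATP by CellTiter-Glo luminescence; AC50 from Hill-equation fits of concentration-response data.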

[10] = Cell Viability - HUV-EC-C (AID 542); details: HUV-EC-C endothelial cell viability, qHTS; series mostly up to 92.2 µM; also: % is scaled to controls: 0 for no effect and ±100 for the full control effect; nearly all actives have a fitted effect of over 35% in size
Method in brief: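 HUV-EC-C human vascular endothelial cells, 1000/well, exposed to compound for 40 hr at 37 °C in complete medium. Intracellular ATP was read by CellTiter-Glo luminescence. AC50 came from Hill-equation fits of concentration-response data.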

[11] = Cell Viability - H-4-II-E (AID 543); details: H-4-II-E rat hepatoma viability; series mostly up to 92.2 µM; also: % is scaled to controls: 0 for no effect and ±100 for the full control effect; nearly all actives have a fitted effect of over 35% in size
Method in brief: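 Rat hepatoma H-4-II-E cells, 1500 per well, treated 40 h at 37 °C in complete medium. Cellular ATP read by CellTiter-Glo luminescence; AC50 from Hill fits of concentration-response.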

[12] = Cell Viability - SH-SY5Y (AID 544); details: SH-SY5Y neuroblastoma cell viability; viability change, negative = cytotoxic: at 92.2 µM (top of the series); also: nearly all actives have a fitted effect of over 55% in size
Method in brief: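 SH-SY5Y human neuroblastoma cells (1500/well) incubated 5 h, then compound-treated 40 h at 37 °C in complete medium. Viability read as intracellular ATP by CellTiter-Glo luminescence after 20 min; AC50 from Hill-equation fits of qHTS concentration-response.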

[13] = Cell Viability - Renal Proximal Tubule (AID 545); details: renal proximal tubule cells viability, primary cells of rat origin; series mostly up to 91.7 µM; also: nearly all actives have a fitted effect of over 40% in size
Method in brief: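 Rat kidney proximal tubule cells, freshly isolated; 1000 cells/well, 5 hr settle, compound 40 hr 37 °C. CellTiter-Glo 20 min RT, luminescence read. AC50 by standard Hill fit.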

[14] = Cell Viability - Mesenchymal (AID 546); details: mesenchymal cells viability, qHTS; series mostly up to 91.7 µM;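 also: cells exposed to compound for 40 hours before reading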
Method in brief: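 AC50 values reflect the drop in intracellular ATP in a human kidney mesenchymal line derived from normal glomeruli. Treatment lasts 40 hr at 37 °C in complete medium, and the signal comes from CellTiter-Glo luminescence.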

[15] = Cellular Toxicity (caspase-3) HepG2 (AID 654); details: HepG2 caspase-3 activation, luminescence; series mostly up to 92.2 µM;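 also: cells exposed to compound for 16 hours before reading; 0% = DMSO alone and 100% = caspase signal from 100 µM tamoxifen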
Method in brief: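 HepG2 cells (1500/well) were treated 16 h at 37 °C in complete medium, then caspase 3/7 activity was read by Caspase-Glo luminescence. Data were normalized to DMSO and 100 uM tamoxifen; AC50 came from Hill-equation fits of qHTS concentration-response.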

[16] = Cellular Toxicity (caspase-3) Jurkat (AID 655); details: Jurkat caspase-3 activation, luminescence; caspase-3 activation: at 92.2 µM (top of the series), DMSO = 0%, tamoxifen = 100%;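 also: cells exposed to compound for 16 h at 37 °C before reading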
Method in brief: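 Luminescent caspase-3/7 readout (aminoluciferin substrate cleavage) in human T-cell leukemia Jurkat cells after 16 hr compound exposure. Concentration-response normalized to DMSO and 100 uM tamoxifen; AC50 by standard Hill equation.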

[17] = Cellular Toxicity (caspase-3) HUV-EC-C (AID 656); details: HUV-EC-C cells, caspase-3 activation (apoptosis), vehicle = 0, 100 µM tamoxifen = 100%; series mostly up to 92.2 µM
Method in brief: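 Luminescent caspase-3/7 activation (aminoluciferin substrate cleavage) in HUV-EC-C cells after 16 hr compound exposure, 37°C. Signal normalized to DMSO basal and 100 uM tamoxifen as 100%; AC50 from concentration-response fitted with the Hill equation.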

[18] = Cellular Toxicity (caspase-3) SHSY5Y (AID 657); details: SH-SY5Y caspase-3 activation, DMSO zero, 10 µM staurosporine = 100%; series mostly up to 91.7 µM;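 also: cells exposed to compound for 16 hours at 37 °C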
Method in brief: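 Luminescent caspase-3/7 readout (aminoluciferin release) in SH-SY5Y cells after 16 h compound exposure in complete medium. Activity scaled between DMSO basal and 10 uM staurosporine as 100%; concentration-response fitted to Hill equation for AC50.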

[19] = Cellular Toxicity (caspase-3) BJ (AID 658); details: BJ fibroblasts, luminescence, normalized: DMSO 0%, staurosporine 100%; series mostly up to 91.7 µM;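 also: cells exposed to compound for 16 hours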
Method in brief: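 Readout: Caspase-Glo 3/7 luminescence increase in BJ cells after 16 hr treatment at 37 °C. Staurosporine and tamoxifen served as positive controls; AC50 values came from Hill modelling of data normalized to DMSO and 10 uM staurosporine.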

[20] = Cellular Toxicity (caspase-3) MRC-5 (AID 659); details: MRC-5 cells, luminescence, normalized: DMSO 0%, 10 µM staurosporine 100%; series mostly up to 91.7 µM;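 also: cells exposed to compound for 16 h at 37 °C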
Method in brief: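 Concentration-dependent caspase 3/7 activation is measured in human normal lung fibroblasts (MRC-5) following 16-hour treatment. AC50 values come from standard Hill-equation modeling of luminescence normalized to DMSO and 10 uM staurosporine.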

CNc1ccccc1
inactive: Potency [1] > 92 µM | Potency [2] > 92 µM | Potency [3] > 92 µM | Potency [4] > 92 µM | Potency [5] > 92 µM | Potency [6] > 92 µM | outcome [7] | activity change, negative = cytotoxicity [8] -12.9% | Potency [9] | Potency [10] | Potency [11] | Potency [12] | Potency [13] | Potency [14] | Potency [15] | caspase-3 activation [16] 1.08% | outcome [17] | outcome [18] | outcome [19] | outcome [20]

ICCc1ccccc1
inactive: Potency [1] > 92 µM | Potency [2] > 92 µM | Potency [3] > 92 µM | Potency [4] > 92 µM | Potency [5] > 92 µM | Potency [6] > 92 µM | outcome [7] | activity change, negative = cytotoxicity [8] 0.359% | Potency [9] | Potency [10] | Potency [11] | Potency [13] | Potency [14] | Potency [15] | caspase-3 activation [16] 0.274% | outcome [17] | outcome [18] | outcome [19]
active: viability change, negative = cytotoxic [12] -96.6%

C=C(C)C(=O)OC
inactive: Potency [1] > 92 µM | Potency [2] > 92 µM | Potency [3] > 92 µM | Potency [4] > 92 µM | Potency [5] > 92 µM | Potency [6] > 92 µM | outcome [7] | activity change, negative = cytotoxicity [8] 2.46% | Potency [9] | Potency [10] | Potency [11] | Potency [12] | Potency [13] | Potency [14] | Potency [15] | caspase-3 activation [16] 1.74% | outcome [17] | outcome [18] | outcome [19] | outcome [20]

Cc1ccccc1C=O
inactive: Potency [1] > 92 µM | Potency [2] > 92 µM | Potency [3] > 92 µM | Potency [4] > 92 µM | Potency [5] > 92 µM | Potency [6] > 92 µM | outcome [7] | activity change, negative = cytotoxicity [8] 2.15% | Potency [9] | Potency [10] | Potency [11] | Potency [12] | Potency [13] | Potency [14] | Potency [15] | caspase-3 activation [16] 0.742% | outcome [17] | outcome [18] | outcome [19] | outcome [20]

c1ccc(Oc2ccccc2)cc1
inactive: Potency [1] > 92 µM | Potency [2] > 92 µM | Potency [3] > 92 µM | Potency [4] > 92 µM | Potency [5] > 92 µM | Potency [6] > 92 µM | outcome [7] | activity change, negative = cytotoxicity [8] -0.0485% | Potency [9] | Potency [10] | Potency [11] | Potency [12] | Potency [13] | Potency [14] | Potency [15] | caspase-3 activation [16] 0.819% | outcome [17] | outcome [18] | outcome [19] | outcome [20]

From PubChem BioAssay (NCATS)
